High-throughput results as filed in PubChem.
Hits are enriched below; roughly 1.2% of the tested compounds scored in any of these assays.
GoLoco inh red: qHTS Assay for Inhibitors of RGS12 GoLoco Motif Activity (Red Fluorophore); Guanine nucleotide-binding protein G(i) subunit alpha-1 (Homo sapiens), P63096; Gai1:RGS12 GoLoco peptide FP, rhodamine, 10 min; Potency, µM (top dose mostly 61.6 µM), without a hit: at the top dose activity, negative = inhibition, hits mostly inhibitors; 230,000 tested, 0.44% active; active means well fitted inhibition curve with a large enough effect, not every such curve was filed as active; inactive means no such curve, though single readings can be large or run the other way; further: potency means the concentration at half of the fitted maximal effect; nearly all actives have a fitted effect of over 30% in size
KAT2A inh: qHTS Assay for Inhibitors of GCN5L2; Histone acetyltransferase KAT2A (Homo sapiens), Q92830; GCN5L2 HAT assay, ThioGlo1 CoA-SH fluorescence; Potency, µM (highest dose often 58.9 µM), for inactives: at the highest dose activity change, negative = inhibition, hits mostly inhibitors; 390,000 tested, 0.21% active; further: potency means the concentration at half of the fitted maximal effect
Target sequence (Q92830 whole entry, looked up): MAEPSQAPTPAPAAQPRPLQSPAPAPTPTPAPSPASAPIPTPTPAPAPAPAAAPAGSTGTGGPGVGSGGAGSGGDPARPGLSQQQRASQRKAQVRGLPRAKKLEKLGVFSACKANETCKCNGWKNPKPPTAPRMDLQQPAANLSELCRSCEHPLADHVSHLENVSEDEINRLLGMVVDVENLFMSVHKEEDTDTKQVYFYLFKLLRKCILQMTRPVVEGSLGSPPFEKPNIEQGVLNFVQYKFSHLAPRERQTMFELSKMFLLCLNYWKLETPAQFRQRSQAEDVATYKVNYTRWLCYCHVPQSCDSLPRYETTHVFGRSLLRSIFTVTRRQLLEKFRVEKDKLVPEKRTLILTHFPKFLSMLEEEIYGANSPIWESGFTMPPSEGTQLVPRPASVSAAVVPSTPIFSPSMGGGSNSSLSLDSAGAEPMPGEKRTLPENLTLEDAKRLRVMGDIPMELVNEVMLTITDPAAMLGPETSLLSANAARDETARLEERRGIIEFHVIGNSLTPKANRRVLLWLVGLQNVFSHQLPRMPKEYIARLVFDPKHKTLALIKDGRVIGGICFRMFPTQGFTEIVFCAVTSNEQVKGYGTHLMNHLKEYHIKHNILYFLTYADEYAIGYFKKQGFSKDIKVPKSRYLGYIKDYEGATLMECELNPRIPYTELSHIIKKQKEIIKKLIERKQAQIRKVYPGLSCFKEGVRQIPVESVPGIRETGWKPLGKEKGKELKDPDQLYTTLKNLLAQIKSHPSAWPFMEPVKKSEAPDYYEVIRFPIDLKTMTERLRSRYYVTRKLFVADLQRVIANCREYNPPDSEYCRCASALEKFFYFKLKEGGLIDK
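Preincubate 20nM GCN5L2 with compound 15 min, RT → add 50uM ThioGlo1 + 75uM H3(1-25) + 70uM acetyl-CoA → read fluorescence 0 and 20 min. Primary qHTS; fluorescent artifacts likely.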
Pin1 inh: qHTS Assay to Find Inhibitors of Pin1. Pin1 FP peptide displacement, HiFluor488, 10 min. Potency, µM (doses to about 115 µM), for the others: at the top dose activity, negative = inhibition, hits mostly inhibitors. 390,000 tested, 0.009% active; active means well fitted inhibition curve with a large enough effect in the polarisation, with a control signal flat, not every such curve was filed as active; inconclusive means small, poorly fitted or top-dose-only effect, or effect the other way, or a change in a side signal; inactive means no such curve, though single readings can be large or run the other way; the % refers to the polarisation; further: potency means the concentration at half of the fitted maximal effect
PI5P4K alpha inh: qHTS for Inhibitors of phosphatidylinositol 5-phosphate 4-kinase (PI5P4K). PI5P4Kalpha enzyme, ADP-Glo luminescence, 60 min; stronger effect = lower value. 330,000 tested, 1.2% active. max response, %; active means max response of -50% or lower; inconclusive means between -30% and -50%; inactive means -30% or higher; further: value at the top dose of about 77 µM
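PI5P4Kalpha ADP-Glo assay; 5 microM ATP final; 60 min RT reaction; HEPES pH 7.4/EGTA/CHAPS, 5% DMSO; controls lacking substrate or enzyme; luminescent end-point.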
PI4K2A inh: qHTS for small molecular inhibitors of PI4K2A. Phosphatidylinositol 4-kinase type 2-alpha (Homo sapiens), Q9BTU6. purified PI4K2A, ADP-Glo luminescence, 1 h; stronger effect = lower value. activity change, negative = inhibition, % at 76.9 µM. 420,000 tested, 0.13% active. AID 1346378, 2018; in the data active means activity change below about -50%; inconclusive means mostly about -30% to -49%;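 further: -100% = wells without enzyme as full effect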
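PI4K2A activity was measured by ADP-Glo luminescence: enzyme (4 ug/mL stock) and phosphatidylinositol (1.2 mM stock) in Tris pH 7.5/MgCl2/EGTA/Triton X-100 buffer were reacted with ATP (300 microM stock) for one hour at ambient temperature.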
PGK inhibitor: qHTS Assay to Find Inhibitors of Phosphoglycerate Kinase | Phosphoglycerate kinase, glycosomal (Trypanosoma brucei brucei), P07378 | PGK/GAPDH coupled, Kinase-Glo luminescence, 60 min | Potency, µM (series often up to 57.5 µM), for the others: at the highest dose activity change, negative = inhibition, actives largely listed as inhibitors | 380,000 tested, 0.043% active | AID 602233, 2012; further: potency means the concentration at half of the fitted maximal effect; nearly all actives have a fitted effect of over 60% in size
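Recombinant glycosomal PGK reaction used 1,3-bisphosphoglycerate generated in-well by GAPDH (100nM final) in 100mM TEA pH 7.6, 5mM MgCl2, 0.01% Tween-20. After 60 minutes at room temperature, ATP was read by Kinase-Glo Plus luminescence end-point.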
* marks the source's active call; other numbers are inactive results; i = inactive; ? = inconclusive; / = no result shown. Unless noted, the call rests on the fitted dose curve; in most records, active means well fitted curve in the direction sought with a large enough effect; inconclusive means small, poorly fitted or top-dose-only effect, or another doubt; inactive means no such curve, though single readings can be large; an effect the other way counts as inactive or inconclusive. Unless noted, on the % scale 0 is the no-effect control and ±100 the full control effect.

SMILES | GoLoco inh red | KAT2A inh | Pin1 inh | PI5P4K alpha inh | PI4K2A inh | PGK inhibitor
CCn1c(O)c(/C=C2\C=Nc3ccccc32)sc1=Nc1ccccc1 | -6% | -5% | -3% | / | 10 | /
CC(=O)c1cc2ccc(O)cc2oc1=O | 2% | -8% | ? | ? | -3 | 0%
COc1ccc(NC(=O)N2CCN(c3ccc([N+](=O)[O-])cc3)CC2)cc1OC | 2% | 1% | 9% | 2 | 0 | -7%
COC(=O)c1ccc(OC(=O)/C=C/c2ccco2)cc1 | / | -8% | -9% | 0 | -13 | i
Cc1ccc(C=Nc2ccc(N(C)C)cc2)o1 | -4% | -4% | 5% | / | -18 | -11%
O=C(O)c1ccc(-n2cccc2/C=C2/SC(=O)N(CC(=O)N3CCCC3)C2=O)cc1 | / | ? | ? | -59* | -12 | ?
O=C(CSc1nc2ccccc2c(=O)[nH]1)Nc1ccc([N+](=O)[O-])cc1 | / | -7% | 9% | -14 | 1 | -1%
COc1ccc(-c2nnn(CC(=O)NC3CCCc4ccccc43)n2)cc1OC (stereo unspecified) | 9% | -8% | 3% | 0 | 3 | 3%
Cc1cc(=O)oc2c3c(cc(OCC(=O)NCC(=O)N[C@H](C(=O)O)C(C)C)c12)OC(C)(C)CC3 | / | -18% | -2% | -7 | -1 | 1%
C=CCNC(=O)/C(C#N)=C\c1cc(Cl)c(O)c(OCC)c1 | -16% | 10% | 59% | -59* | -2 | i
O=C(c1ccc2c(c1)C(=O)N(Cc1ccco1)C2=O)N1CCOCC1 | 6% | -5% | -3% | / | 2 | -2%
CCOc1ccc(N2C(=O)C3Sc4[nH]c(=O)sc4C(/C=C/c4ccccc4)C3C2=O)cc1 (stereo unspecified) | 40% | -24% | ? | -25 | -6 | -2%
CCOc1ccc(/C=C/c2[nH]c(=O)[nH]c(=O)c2[N+](=O)[O-])cc1 | / | 2% | 3% | ? | -2 | -7%
O=C(CN1C(=O)N/C(=C\c2ccccc2OCc2ccc(C(=O)O)cc2)C1=O)Nc1ccccc1F | / | -12% | / | -51* | -2 | -18%
OC(CN1CCCCC1)Cn1c2ccccc2c2cc(Br)ccc21 (stereo unspecified) | / | 2% | -3% | 4 | 5 | i
N#Cc1c(-c2cccnc2)c2c([nH]c1=O)-c1ccccc1OC2 | 13% | ? | ? | -59* | -4 | -2%
OCCCc1nc2n(n1)C(c1ccccc1)C=C(c1ccc(F)cc1)N2 (stereo unspecified) | -6% | ? | ? | / | -66* | i
CCNC(=O)c1ccccc1SCc1ccccc1 | -8% | -26% | -2% | 6 | -3 | -1%
Oc1cc2c(cc1O)[C@@H](c1ccccc1)CNCC2 | 13µM* | 1% | 1% | -4 | -4 | -4%
O=C(CCNC(=O)c1ccc([N+](=O)[O-])cc1)Nc1ccc(F)c(F)c1F | / | -3% | -3% | 1 | -1 | -1%
COCCNC(=S)N(CCc1c(C)[nH]c2ccc(OC)cc12)Cc1ccco1 | / | 0% | 1% | 1 | 5 | 6%
O=C(COc1ccccc1C(=O)N/N=C\c1ccc(O)c(O)c1)N/N=C/c1ccc(O)c(O)c1 | -20% | -21% | ? | -73* | -4 | 2.2µM*
S=c1[nH]c2ccc(Cl)cc2s1 | -18% | ? | -9% | -75* | -1 | -2%
COc1ccnc(CN(C)C(=O)C2CCC(=O)N(CCN(C)C)C2)c1 (stereo unspecified) | / | 0% | -9% | 1 | -1 | -5%
CCCCCCCCCCCCCCCCOC[C@H](COP(=O)([O-])OCC[N+](C)(C)C)OC(=O)CCCCCCCC(=O)O | / | 16µM* | / | / | / | /
SMILES | GoLoco inh red | KAT2A inh | Pin1 inh | PI5P4K alpha inh | PI4K2A inh | PGK inhibitor
COc1ccc(S(=O)(=O)N(C)C[C@H]2Oc3c(cccc3N(C)C)C(=O)N([C@H](C)CO)C[C@@H]2C)cc1 | / | -3% | 5% | 6 | -4 | -7%
Cc1cc(C)cc(-n2cccc2/C=C2/C(=N)N3C(=NC2=O)SN=C3S(C)(=O)=O)c1 | 94% | ? | 1% | ? | -1 | -3%
Cc1ccc(-n2ncc3c(=O)n(CC(N)=O)cnc32)cc1C | / | 4µM* | 0% | 5 | 0 | 6%
O=C(NN1C(=O)/C(=C/c2ccc(O)c(O)c2)SC1=S)c1ccccc1 | / | -10% | 81% | -53* | -3 | ?
CCNc1nc(NCC)nc(N(C)/N=C/c2ccco2)n1 | / | -8% | -1% | -3 | 0 | -1%
Cc1ccc(NC(=O)c2cc(N3C(=O)C=CC3=O)ccc2N2CCOCC2)cc1Cl | 2% | ? | 0% | -76* | 7 | -5%
CC(=O)Nc1nc(=S)ss1 | 8% | -26% | 0% | -58* | 3 | -2%
Cn1c(N)c(C(=O)COC(=O)C2Cc3ccccc3CN2S(C)(=O)=O)c(=O)n(C)c1=O (stereo unspecified) | / | / | / | -61* | -16 | -9%
COC(=O)c1c(Cl)c2n3ccccc3c(C)c(-c3ccccc3)c-2c1C(=O)OC | 14µM* | -6% | ? | -9 | -4 | -12%
Cc1nc2c(c(=O)n1Cc1ccccc1Cl)c1nc3ccccc3nc1n2Cc1ccco1 | 34% | ? | / | / | / | /
Oc1ccc(Nc2nc3ccccc3nc2Nc2ccc(O)cc2)cc1 | 2.5µM* | 1% | ? | -21 | -12 | -9%
COC(=O)c1ccc(N2CCc3ccccc32)c([N+](=O)[O-])c1 | / | 3% | 3% | -15 | 6 | -4%
Cc1ccc2cc(C3C(C#N)=C(N)Oc4c3ccc3cccnc43)c(=O)[nH]c2c1 (stereo unspecified) | 10% | 45% | ? | / | 4 | i
Cn1sc(=O)n(Cc2ccccc2)c1=O | / | 20µM* | / | / | / | /
NC1=CC(=O)c2cccc3cccc1c23 | 32µM* | -21% | / | / | / | /
CN=C1N(C)C[C@@H]2[C@@H]3C(=O)N(C)C(=O)[C@@H]3[C@](C)(C(=O)OC)N12 | / | 1% | 2% | -1 | -2 | -10%
Cc1cc(C)c2nc(N3C(=O)C(O)=C(C(=O)c4ccco4)C3c3ccco3)sc2c1 (stereo unspecified) | / | ? | / | -53* | -7 | -10%
Cc1c(C(=O)O)sc2nc(/C=C/c3cccc(F)c3)[nH]c(=O)c12 | / | 5% | 9% | -55* | -1 | -15%
O=C(NCc1ccccc1)C(c1ccco1)N1CCN(C(=O)C2CCCO2)CC1 (stereo unspecified) | / | / | / | -1 | -3 | /
COc1ccc(N2CSC3=C(C#N)C(c4cccs4)CC(=O)N3C2)cc1 (stereo unspecified) | 4% | 13µM* | -15% | / | 0 | i
